# Shown are actives, neighbours in structure and some others; about 2.2% of the full set was active somewhere.
# EBNA-1 inh = blocks EBNA-1 binding to DNA | EBNA-1 DNA binding, fluorescence polarization | inhibition, % at 14.8 µM | actives 0.34% (n = 300,000) | AID 1950; in the data active = inhibition above about 28%
# dFosB activator = activators of mouse delta FosB homodimer | purified delta FosB, TAMRA-CDK5 oligo fluorescence polarization; percent of positive-control signal above neutral wells | actives 0.99% (n = 340,000) | activation, % at 25 µM | AID 493131;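 active = mean activation above about 17%, with every replicate also reaching it, limit read from the data, passing the limit was not always enough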
# Target sequence (P13346 whole entry, looked up): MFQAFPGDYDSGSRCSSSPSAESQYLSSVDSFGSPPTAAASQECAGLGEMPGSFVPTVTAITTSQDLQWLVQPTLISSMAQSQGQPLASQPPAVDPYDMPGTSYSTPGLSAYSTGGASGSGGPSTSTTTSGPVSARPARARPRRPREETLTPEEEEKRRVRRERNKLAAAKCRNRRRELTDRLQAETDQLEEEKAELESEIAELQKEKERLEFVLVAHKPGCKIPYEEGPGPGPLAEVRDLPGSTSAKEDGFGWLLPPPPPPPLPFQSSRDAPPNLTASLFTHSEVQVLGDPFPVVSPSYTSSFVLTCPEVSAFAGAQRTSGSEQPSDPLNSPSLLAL
# PolyA inhibitor = inhibitors of polyadenylation in S. cerevisiae; S. cerevisiae SKY197-pL101 polyadenylation reporter, beta-gal luminescence; efflux-impaired pdr1/pdr3 knockout yeast; score 100 = 6 SD above DMSO; activity score, % at 12 µM; actives 0.02% (n = 300,000); AID 1875;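 active = lowest replicate activity score at least 50, where 100 means six control SD above control mean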;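 note: yeast exposed to compound for 9 h at 30 °C; higher score means more reporter readthrough which indicates perturbed polyadenylation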
# NALP1 inh = NALP1 inhibition; S. cerevisiae NALP1/ASC/caspase-1 growth, X-gal OD620, 72 h; inhibition, % at 10 µM; actives 0.61% (n = 280,000); AID 2071; in the data active = inhibition mostly above about 24%, no sharp cut-off; inactive = mostly below about 32%
# ZTA DNA inh = counter-screen for EBNA-1 inhibitors: inhibitors of Epstein-Barr virus ZTA | P03206 | ZTA-DNA binding, fluorescence polarization | inhibition, % at 11 µM | actives 0.15% (n = 320,000); in the data active = inhibition above about 33%
# NALP3 yeast inh = inhibitors of NALP3 inflammasome in yeast; actives 0.39% (n = 330,000); AID 2825; Yeast reconstituted NLRP3/ASC/caspase-1, beta-gal luminescence, 24 h; inhibition, % at 10 µM;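 active = inhibition of 50% or more; inactive = inhibition below 50%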;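 note: plate controls were induced DMSO wells for no effect and uninduced yeast grown without galactose for full effect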
# Active calls of the source: *; · = not tested or not shown.
SMILES,EBNA-1 inh,dFosB activator,PolyA inhibitor,NALP1 inh,ZTA DNA inh,NALP3 yeast inh
CCCOc1ccc(/C(O)=C2/C(=O)C(=O)N(CCOC)C2c2cccnc2)cc1 (centres undefined),-5,·,-9,31*,-1,11
O=S(=O)(c1cccc(C(F)(F)F)c1)N1CCC(c2cc(-c3cccc4ccccc34)n[nH]2)CC1,-6,8,4,37*,-2,4
Cn1c(O)c(N=NC(=O)CNC(=O)c2ccco2)c2ccccc21,4,-1,6,·,-17,17
CCOC(=O)c1ccc(N2C(=O)CC(N3CCCC(C)C3)C2=O)cc1 (centres undefined),-3,-18,-47,105*,-10,7
COc1cccc(NC(=O)c2ccc3c(c2)OCO3)c1,7,1,8,19,11,33
Cc1ccc(C)n1Cc1ccc(C(=O)O)cc1,29*,-19,·,2,85*,8
Cc1c(/C=N/Nc2nc3ccccc3[nH]2)c2ccccc2n1C,-4,78*,11,·,-1,27
CCOC(=O)c1nnc(-c2cccs2)nc1NC(C)C,3,-5,4,24*,10,22
COCCN(Cc1cc2cc(C)ccc2n2nnnc12)C(=S)Nc1ccccc1C,-14,-2,-10,24*,-5,23
Cc1nn(-c2ccccc2)c2[nH]c(=O)cc(C(F)(F)F)c12,7,-2,12,38*,-8,8
Cc1ccc(/C=C2\SC(=S)N(CCC(=O)NNC(=O)c3ccccc3O)C2=O)cc1,-1,66*,-2,-4,-21,2
O=C(Nc1nnc(SCc2ccccn2)s1)C1CC(=O)N(c2ccc(F)cc2)C1 (centres undefined),3,-4,15,-1,3,5
CC(=O)c1sc(NC(=O)C2CCN(c3ncnc4sc(C)c(C)c34)CC2)nc1-c1ccccc1,-3,0,21,·,2,21
Cc1cc(N/N=C/c2cccc(F)c2)nc(NCc2ccccc2)n1,-8,33*,11,15,6,14
Cc1ccc(S(=O)(=O)c2nc(-c3ccccc3)oc2N2CCC(C(N)=O)CC2)cc1,1,-12,15,34*,3,11
O=C(Nc1ncn[nH]1)c1cccc(S(=O)(=O)N2CCOCC2)c1,2,-1,7,6,-14,6
CN1CCN(c2ccc(S(=O)(=O)N3CCCCC3)cc2NC(=O)/C=C/c2ccc(OC(F)F)cc2)CC1,-11,-19,0,·,4,7
COc1cccc(C(C#N)NCCCNC(C#N)c2cccc(OC)c2OC)c1OC (centres undefined),·,-4,·,·,·,·
Cc1cccc(NC(=O)Cn2c(O)c(N=NC(N)=S)c3ccccc32)c1,12,40*,6,·,5,6
Cc1ccc(NC(=O)Cn2ncc3c([nH]c4ccccc43)c2=O)cc1Cl,-12,55*,-2,5,0,8
Cc1ccc(Nc2c(-c3ccc(C)o3)nc3ncccn23)cc1,-13,-9,57*,28,7,4
Oc1c(Cl)cc(Cl)c2c1NCCC2,·,-5,-34,53*,·,13
O=C(CSc1nc2ccccc2c(=O)n1CCCN1CCOCC1)NC12CC3CC(CC(C3)C1)C2,-1,-11,1,34*,-3,10
O=C(NC(=S)Nc1cccc(NC(=S)NC(=O)c2ccco2)n1)c1ccco1,-6,23*,14,1,-3,10
O=C(NN=Cc1ccc2c(c1)OCO2)NN=Cc1ccc2c(c1)OCO2,·,6,·,·,·,·
O=c1c2ccccc2sn1-c1cc(S(=O)(=O)N2CCOCC2)ccc1N1CCOCC1,3,-11,7,30*,0,13
Nc1nc(-c2ccc3c(c2)OCCO3)cs1,-6,4,1,-25,-8,25
O=C(N=Nc1c(O)[nH]c2ccccc12)c1cc(-c2cccs2)[nH]n1,-3,71*,-8,·,3,10
CCOc1ccc(NC(=O)CCC(=O)O)cc1,0,-1,-10,21,5,-5

# Bioassay records as filed in PubChem BioAssay.
